Assay outcomes deposited in PubChem BioAssay by National Center for Advancing Translational Sciences (NCATS).
Shown are actives, neighbours in structure and some others; about 19% of the full set was active somewhere.
TDP1 cell CPT: DT40-hTDP1 cell growth loss with CPT; Potency, µM (titrated, usually from 46.2 µM), for the others: top-dose activity change, negative = growth inhibition, most hits filed as inhibitors; 420,000 tested, 12% active; chicken DT40 Tdp1-/-;hTDP1 cells + 20 nM CPT, ATP luminescence, 48 h; further: potency means the concentration at half of the fitted maximal effect; on the % scale 0 is the no-effect control and ±100 the full control effect; nearly all actives have a fitted effect of over 55% in size
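Chicken DT40 Tdp1-/- cells stably complemented with human TDP1 were seeded at 400 cells/well in medium containing 20 nM camptothecin, exposed to pin-transferred compounds, and grown at 37 °C for at least 48 hr. Viability was read as ATP luminescence.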
TDP1 inh: blocks human tyrosyl-DNA phosphodiesterase 1 | Q9NUW8 | recombinant TDP1, AlphaScreen DNA substrate cleavage | Potency, µM (doses to about 130 µM), for the others: at the highest dose activity change, negative = inhibition, most hits filed as inhibitors | 350,000 tested, 0.28% active; further: potency means the concentration at half of the fitted maximal effect; on the % scale 0 is the no-effect control and ±100 the full control effect; nearly all actives have a fitted effect of over 40% in size
Target sequence (Q9NUW8 whole entry, looked up): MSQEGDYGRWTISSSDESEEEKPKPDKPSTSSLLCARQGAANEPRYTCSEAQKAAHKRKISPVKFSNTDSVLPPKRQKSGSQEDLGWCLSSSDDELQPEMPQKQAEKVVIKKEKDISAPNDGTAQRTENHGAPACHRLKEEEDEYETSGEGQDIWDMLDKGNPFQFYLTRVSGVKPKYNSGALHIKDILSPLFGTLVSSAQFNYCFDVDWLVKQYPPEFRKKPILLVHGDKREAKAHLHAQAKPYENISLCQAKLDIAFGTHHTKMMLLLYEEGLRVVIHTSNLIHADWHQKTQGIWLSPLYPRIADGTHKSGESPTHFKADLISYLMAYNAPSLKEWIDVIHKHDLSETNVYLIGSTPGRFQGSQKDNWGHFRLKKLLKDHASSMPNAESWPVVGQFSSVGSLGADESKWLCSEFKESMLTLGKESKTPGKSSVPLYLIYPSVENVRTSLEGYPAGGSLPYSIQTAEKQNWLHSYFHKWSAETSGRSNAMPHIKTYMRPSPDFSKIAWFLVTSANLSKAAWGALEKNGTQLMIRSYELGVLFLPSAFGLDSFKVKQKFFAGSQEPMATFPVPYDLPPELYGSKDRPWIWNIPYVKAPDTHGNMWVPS
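Steps: enzyme plus compound, 15 min RT; add biotin/phosphotyrosine-FITC oligonucleotide (15 nM final), react 5 min; add donor/acceptor beads (10 ug/ml final), 10 min; read AlphaScreen. Tdp1 at 1 nM final.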
DT40 TDP1 no CPT: qHTS for Inhibitors of human tyrosyl-DNA phosphodiesterase 1 (TDP1): qHTS in cells in absence of CPT; DT40 Tdp1-/- hTDP1 cells, no CPT, ATP luminescence, 48 h; Potency, µM (top dose mostly 46.2 µM), for inactives: at the highest dose activity change, negative = growth inhibition, most hits filed as inhibitors; 420,000 tested, 15% active; AID 686978, 2013; further: potency means the concentration at half of the fitted maximal effect; on the % scale 0 is the no-effect control and ±100 the full control effect; nearly all actives have a fitted effect of over 55% in size
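Cells were dispensed at 400 per well, compounds added by pin tool, plates incubated ≥48 hr at 37 °C, then CellTiter-Glo added for 30 min at room temperature before luminescence reading. Line: DT40 Tdp1-/- complemented with hTDP1; camptothecin omitted.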
TGFb inhibitor: blocks TGF-b signaling. HepG2 CAGA-GFP TGF-b/SMAD3 reporter, GFP fluorescence, 18 h; TGF-beta stimulated, 500 pg/mL final. Potency, µM (highest dose often 46.1 µM), for the others: top-dose activity, negative = inhibition, actives largely listed as inhibitors. 410,000 tested, 1.2% active; further: potency means the concentration at half of the fitted maximal effect; on the % scale 0 is the no-effect control and ±100 the full control effect; nearly all actives have a fitted effect of over 65% in size
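TGF-beta reporter screen: HEPG2 CAGA-GFP, 1% FBS, 500 pg/mL TGF-beta final, 18 h; per-cell GFP summed per well; curves fitted and categorized by class.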
IL-1B inflam inh: blocks inflammasome-driven IL-1 beta release; THP-1 LPS/ATP IL-1B secretion, AlphaLISA, 16 h; active compounds read low; activity change, % at 57.5 µM; 360,000 tested, 4.7% active; in the data active means activity change below about -50%; inconclusive means mostly about -30% to -49%; further: on the % scale 0 is the no-effect control and ±100 the full control effect
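THP-1 cells pretreated 1 hr with compounds (up to 57.5 uM final), then stimulated with LPS (250 ng/mL final) plus ATP (1.25 mM final); secreted IL-1B measured by AlphaLISA after 16 hr, decreased signal indicating inhibition.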
HepG2 tox: kills HepG2 cells in TGF-b inhibitor counter-screen; HepG2 CAGA-GFP viability, ATP luminescence, 18 h; Potency, µM (series often up to 46.1 µM), without a hit: at the highest dose activity change, negative = cytotoxicity, most hits filed as cytotoxic; 410,000 tested, 0.76% active; AID 588856; further: potency means the concentration at half of the fitted maximal effect
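HepG2 CAGA-GFP cells (1000/well, DMEM with 1% FBS) received compound, then TGF-beta at 500 pg/mL final, and were incubated 18 hours at 37 degrees C. Viability was read by CellTiter-Glo luminescence. Media-only wells were set as complete cell-killing and DMSO as no toxicity.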
The depositor's hits bear a star; i = inactive; ? = inconclusive; nt = no result given; [ ] = another dose, or the depositor's remark. Unless noted, the call rests on the fitted dose curve; in most records, active means well fitted curve in the direction sought with a large enough effect; inconclusive means small, poorly fitted or top-dose-only effect, or another doubt; inactive means no such curve, though single readings can be large; an effect the other way counts as inactive or inconclusive.

SMILES	TDP1 cell CPT	TDP1 inh	DT40 TDP1 no CPT	TGFb inhibitor	IL-1B inflam inh	HepG2 tox
COc1cc(OC)c(NC(=O)N2CCc3cc(OC)c(OC)cc3C2CC(=O)O)cc1Cl (centres undefined)	15µM*	6%	8.2µM*	4%	nt	1%
OC(COCc1ccc(Cl)cc1)CN1CCCCC1 (centres undefined)	5%	0%	-1%	-1%	-3	-2%
Cn1ncc2c(N3CCN(c4ccccc4Cl)CC3)ncnc21	?	5%	21µM*	-1%	nt	-16%
C1CCN2C[C@H]3C[C@H](CN4CCCCC34)C2C1 (some centres undefined)	-8%	-9%[56.1 µM]	?	nt	nt	nt
c1ccc(-c2cccc(N3CC[C@@]4(CCCNC4)C3)c2)cc1	8.2µM*	nt	6.5µM*	nt	nt	nt
CCOc1cc(/C=N/NC(N)=O)cc(Br)c1OCc1ccccc1	?	2%	?	2%	8	-22%
C=C(C)Cn1c(C2CC(=O)N(Cc3ccccc3)C2)nc2ccccc21 (centres undefined)	?	2%	?	?	-21	-3%
COC(=O)c1cccc(-n2c(CCC(=O)O)ccc2-c2ccc(OC)cc2)c1	15µM*	4%	15µM*	?	nt	6%
COc1cccc(O)c1CN1CCC2(CC1)c1ccccc1[C@@H](NC(=O)c1ccsc1)[C@@H]2OC	17%[9.04 µM]	nt	?	nt	nt	nt
O=C(/C=C/c1cccc([N+](=O)[O-])c1)N1CCN(c2ccccn2)CC1	-6%	4%[56.1 µM]	-4%	-1%	25	-11%
O=C(O)CCCN1C(=O)/C(=C/c2ccncc2)SC1=S	?	4%	?	-7%	-80*	-3%
Cc1ccc(Cl)cc1N1CCN(C(=O)c2ccc(CN3CCOCC3)cc2)CC1	?	12%	?	?	?	-40%
Cc1ccccc1CS(=O)(=O)c1ncc(Cl)c(C(=O)Nc2nnc(C(C)C)s2)n1	8.2µM*	0%	10µM*	?	nt	-88%
O=C(COC(=O)/C=C/c1cccs1)NC(c1ccccc1)c1ccccc1	?	5%	?	6%	11	11%
COc1ccc(-c2cc3ccccc3n2CC(O)CNCCO)cc1 (centres undefined)	23µM*	0%	15µM*	9%	-2	-9%
COc1ccc(-n2nnnc2SCC(=O)Nc2cccc(O)c2)cc1	-23%	nt	?	?	18	2%
CC(C)C(=O)Nc1ccc(NC(=O)c2ccc([N+](=O)[O-])cc2Cl)cc1	?	4%	18µM*	-12%	17	9%
CC1(C)C(C=C(Cl)Cl)C1C(=O)N1CCN(Cc2ccccc2)CC1 (centres undefined)	-3%	0%	?	7%	-51*	6%
Cc1cc(C)n(CC(=O)NCc2cc(-c3nn(C)c(=O)c4ccccc34)ccc2C)n1	?	-2%	16µM*	-9%	-1	-4%
COC[C@@H]1CCCN1[C@H]1CS(=O)(=O)N[C@@H]1COCc1ccccc1	-13%	nt	1%	-32%	-11	-18%
O=C(CN1C(=O)CCn2nc(-c3ccccc3)cc21)NCc1ccc(F)cc1	10%	6%	-5%	?	nt	3%
COc1ccc(C2c3ccc(O)cc3Oc3ncn4nc(-c5cccnc5)nc4c32)cc1OC (centres undefined)	?	8%	12µM*	?	-25	-14%
CCOc1cc(N2CCOCC2)c(OCC)cc1NC(=O)[C@H](C)N1C(=O)C2CC=CCC2C1=O (some centres undefined)	-3%	-4%	12µM*	4%	28	-2%
C=CCNc1nc2c(c(=O)[nH]c(=O)n2C)n1CC(O)COc1ccc2ccccc2c1 (centres undefined)	-4%	nt	1%	4%	21	-6%
OCC1(Cc2ccccc2)CCN(C2CCN(c3ccc(F)c(F)c3)CC2)CC1	-29%	6%	12µM*	1%	-118*	-15%
SMILES	TDP1 cell CPT	TDP1 inh	DT40 TDP1 no CPT	TGFb inhibitor	IL-1B inflam inh	HepG2 tox
COc1ccc(OC)c(NC(=O)C(Cc2ccccc2)NS(=O)(=O)c2ccc3c(c2)CCC(=O)N3)c1 (centres undefined)	?	5%	?	-23%	nt	1%
O=C(CN1CCOCC1)N/N=C/c1c(O)ccc2ccccc12	7.3µM*	nt	9.2µM*	-4%	60	0%
CCC(=O)N1c2ccccc2CC1C(=O)NCc1ccc(N(C)C)cc1 (centres undefined)	-8%	-1%	-20%	-5%	nt	0%
CCOC(=O)c1ccc(Oc2cc(C)nc(SC)n2)cc1	8.2µM*	-1%	9.2µM*	-13%	25	7%
CCOC(=O)c1cc(-c2ccccc2)n(CCC(=O)Nc2ccc(C)cc2Cl)c1C	?	3%	?	?	nt	-4%
COCCCN1C(=O)C(=O)/C(=C(/O)c2ccc(S(=O)(=O)N3CCOCC3)cc2)C1c1ccc(C(C)C)cc1 (centres undefined)	3%	5%	-8%	-7%	33	4%
O=C(NCC(c1cccnc1)N1CCN(c2ccc(F)cc2)CC1)c1cccc(Cl)c1 (centres undefined)	16µM*	2%	10µM*	?	-22	-13%
O=C(Nc1ccccc1)c1cc(C2CCCN(C(=O)CCc3ccccc3)C2)on1 (centres undefined)	26µM*	nt	?	20%	7	-18%
CCOc1ccc(CCNC(=O)CS(=O)Cc2nc(-c3ccc(C)cc3)oc2C)cc1 (centres undefined)	?	3%	?	-15%	?	-8%
CCN(Cc1ccccc1)S(=O)(=O)c1ccc(C(=O)N(CCCN(C)C)c2nc3cc(C)cc(C)c3s2)cc1	23µM*	7%	12µM*	?	-100*	i
O=C1NC[C@H](CCCCN2C[C@H](Cc3ccccc3)N(CC3CCCCC3)C(=O)C2=O)N(CC2CCCCC2)C1=O	?	nt	29µM*	nt	-77*	nt
O=C(c1ccc(Cl)c(S(=O)(=O)N2CCOCC2)c1)N1CCN(c2ccccc2F)CC1	?	3%	?	-1%	-5	-15%
O=C(NCc1ccccc1)c1cc(C2CCCCN2C(=O)CCCc2ccccc2)on1 (centres undefined)	-24%	nt	?	0%	-15	-13%
Cc1c(C)c2ccc(O[C@@H]3O[C@H](CO)[C@@H](O)[C@H](O)[C@H]3O)c(C)c2oc1=O	28%	nt	-23%	-1%	-16	-8%
